# In PubChem BioAssay (EPA / NIEHS):
# Calls of active or inactive are those of the source. The calls were made as follows: active = hit-call score of the fitted dose curve at least 0.9, where 1 is the maximum; inactive = score below 0.9.
# Read-out: UDP glucuronosyltransferase (UGT1A6), UGT1A6 (gene 54578)
# Test: LTEA_HepaRG_UGT1A6: Life Technologies and Expression Analysis (LTEA) Assay for UDP glucuronosyltransferase (UGT1A6) using HepaRG (AID 2283539)
# Conditions: mRNA level, 48 h; actives raise or lower the signal
# Description: LTEA_HepaRG is a cell based, multiplexed-readout assay that uses HepaRG, a human liver cell line, with measurements taken at 48 hours after chemical dosing on a 96-well plate.LTEA_HepaRG_UGT1A6 is one of 102 assay component(s) measured in the LTEA HepaRG cell culture assay. It is a marker of NR mediated metabolism.Data from the assay component LTEA_HepaRG_UGT1A6 was analyzed into 1 endpoint. This assay endpoint, LTEA_HepaRG_UGT1A6, was analyzed with bidirectional fitting relative to DMSO as the negative control and baseline of activity. Using a type of inducible reporter, measures of mRNA induction for gain or loss-of-signal activity can be used to understand regulation of transcription factor activity. To generalize the intended target to other relatable targets, this assay endpoint is annotated to the transferase intended target family, where the subfamily is glucuronosyltransferase.
# A total of 1060 chemcials from the ToxCast library were tested in eight-point concentration-response experiments. Cell culture and cytotoxicity assays were conducted at Thermo Fisher Scientific's Custom Services facility (Madison, WI). A single lot of human HepaRG cells (Thermo Fisher Scientific, Frederick, MD) was used for the cell culture experiments. 96-well format collagen type I coated plates of human HepaRG cells were prepared using established methods. Briefly, cryopreserved HepaRG cells were thawed, plated at a density of approximately 100,000 cells/well in HepaRG Thaw, Plate, and General Purpose media (HPRG770, Thermo Fisher Scientific), and incubated for 48 hours. 0.5% DMSO was selected as vehicle control to balance the requisite need of DMSO in HepaRG cultures to maintain differentiation (for example, baseline metabolism, proportions of hepatocytes vs. cholangiocytes), while enabling further hepatic receptor pathway activation (for example, PXR and CAR) in response to chemical exposure. 48 hours after plating, the culture medium was replaced with HepaRG Serum-Free Incudtion Media. Cells were exposed to each test chemical in duplicate and maintained in CO2 incubators for another 48 hours. Chemical plates were thawed to room temperature and 200x concentrations of treatment groups were prepared. 8-point conentration-reponse curves were made with the highest exposure at 100 uM, followed by half-log dilutions, all in 0.5% DMSO. Each test plate contained variouse controls, induction positive controls (1mM phenobarbital), cytotoxicity positive controls ([…] aflatoxin B1), vehicle controls (0.5% DMSO), and total lysis controls (0.5% DMSO). Cell morphology images were taken using an Essen IncuCyte FLR automated microscope, with six 96-well plates imaged in about 24 minutes. Images were captured and exported and JPEG files. Spent culture media was transfered to black-well plates for the LDH assay, and remaining media was sorted at -80 C for later use. Cells were treated with RLT buffer and frozen until shipped for gene expression analysis. Total RNA was isolated from the cell suspension in 75 uL of Buffer RLT (Qiagen, Germantown, MD 20874) by Quintiles/Expression Analysis (Durham, NC) using a custom isolation procedure. Total RNA from each plate well was transferred to a preamplification plate. Fluidigm's 96.96 Dynamic ArrayTM (Fluidigm, Amsterdam, the Netherlands) technology was used for gene expression analyses by quantitative reverse transcription polymerase chain reaction (qRT-PCR, performed by Quintiles/Expression Analysis, Durham, NC)89. Standard TaqManTM Assays (Applied Biosystems/ThermoFisher Scientific, Foster City, CA) were used to assess the expression of 93 genes selected based on their selectivity and sensitivity to important hepatic receptors known to be modulated by environmental chemicals; importance in human hepatocyte functionality; and hepatotoxicity. […]
Structure (SMILES),outcome,AC50
CC(=O)OC/C=C(\C)CCC=C(C)C,inactive,–
OC[C@@H](O)[C@@H](O)[C@H](O)[C@H](O)CO,inactive,–
C=CCc1ccc(O)c(OC)c1,inactive,–
Cc1cc(NC(=O)C(=O)O)cc(C)c1Oc1ccc(O)c2c1CCC2,inactive,–
C=CCOC(=O)c1ccccc1C(=O)OCC=C,inactive,–
COC(=O)c1ccc(O)cc1,inactive,–
COc1cc(-c2nc(NC(=O)c3cc4cc(C)cc(C)c4n3CC(=O)O)sc2CCC2CCCCC2)c(OC)cc1Cl,–,7.34 µM (active)
CCCCCCCCCCCC(=O)OC,inactive,–
COc1ccc(C)cc1N,inactive,–
O=[N+]([O-])C(CO)(CO)CO,inactive,–
CC1(C)NC(=O)NC1=O,inactive,–
Nc1ccccc1N,–,75.8 µM (active)
CCOC(=O)C(C)(C)Oc1ccc(Cl)cc1,inactive,–
Oc1ccc2c(c1)OC[C@@H](N1CCC(O)(c3ccc(F)cc3)CC1)[C@H]2O,inactive,–
O=c1c(O)c(-c2ccc(O)c(O)c2)oc2cc(O)cc(O)c12,inactive,–
CCCCCCCCCCCCCCCC,inactive,–
Cc1cccc([N+](=O)[O-])c1C,inactive,–
CC(C)(C)c1cc(O)c(C(C)(C)C)cc1O,–,91.3 µM (active)
COc1cc(C=O)ccc1O,inactive,–
CCNc1cccc(C)c1,inactive,–

Structure (SMILES),outcome,AC50
CNC(=O)[C@H]1O[C@@H](n2cnc3c(NCc4cc(Cl)ccc4OCc4cc(C)no4)ncnc32)[C@H](O)[C@@H]1N,inactive,–
Cc1ccc2ncccc2c1,inactive,–
Cc1cccc(Nc2cc(Cl)nc(SCC(=O)O)n2)c1C,inactive,–
Cc1nc(-c2ccc3c(c2)CCN(CCC2CCC(NC(=O)/C=C/c4ccc(F)cc4)CC2)CC3)no1 (stereo not given),inactive,–
COCCOCCOC,inactive,–
CCCCCCC(=O)OCC,inactive,–
CCCCCCCCCCC,inactive,–
CCOc1ccc2c(c1)C(C)=CC(C)(C)N2,inactive,–
CCCc1cc(=O)[nH]c(=S)[nH]1,inactive,–
Cc1cccc(C)c1O,inactive,–
Nc1nc(N)c2nc(CNc3ccc(C(=O)N[C@@H](CCC(=O)O)C(=O)O)cc3)cnc2n1,inactive,–
NC(=O)Cn1c(=O)cc(CCN2CCN(c3nccc4sccc34)CC2)c2ccc(F)cc21,–,34.6 µM (active)
NS(=O)(=O)c1cc2c(cc1Cl)NCNS2(=O)=O,inactive,–
CC(=O)OCCOCCOCCOC(C)=O,inactive,–
Cc1ccc(C)c(C)c1,inactive,–
COCCOC[C@H](CC1(C(=O)NC2CCC(C(=O)O)CC2)CCCC1)C(=O)Oc1ccc2c(c1)CCC2 (stereo not given in full),inactive,–
CCCCCCOCCO,inactive,–
Cc1ccc(C(C)C)c(O)c1,inactive,–
Oc1ccc2ccccc2c1N=Nc1ccccc1,inactive,–
CCCCCCCC=O,inactive,–
